Assay outcomes as filed in PubChem BioAssay.
Shown are actives, neighbours in structure and some others; about 17% of the full set was active somewhere.
ATXN2 expr inh: reduces ATXN2 reporter expression in HEK-293 cells; HEK-293 ATXN2-luciferase reporter, luminescence, 24 h; Potency, µM (highest dose often 57 µM), for the others: at the highest dose activity change, negative = inhibition, actives largely listed as inhibitors; 0.72% of 360,000 active; further: on the % scale 0 is the no-effect control and ±100 the full control effect; nearly all actives have a fitted effect of over 55% in size
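ATXN2-luciferase reporter cells (luciferase flanked by upstream and downstream ATXN2 gene portions) were treated 24 h at 37 °C with compounds at up to 57 uM. SteadyGlo luminescence gave expression; GF-AFC fluorescence gave viability.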
DT40 TDP1 CPT: growth inhibition of DT40 Tdp1-/-;hTDP1 cells with camptothecin (screen for TDP1 inhibitors). AID 686979. 12% of 420,000 active. Potency, µM (top dose mostly 46.2 µM), for inactives: at the top dose activity change, negative = growth inhibition, actives largely listed as inhibitors. chicken DT40 Tdp1-/-;hTDP1 cells + 20 nM CPT, ATP luminescence, 48 h; further: on the % scale 0 is the no-effect control and ±100 the full control effect; nearly all actives have a fitted effect of over 55% in size
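Chicken DT40 Tdp1-/- cells complemented with human TDP1, 400 cells/well, exposed to compounds plus 20 nM camptothecin for at least 48 h at 37 C; viability read as ATP content by CellTiter-Glo luminescence.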
TGFb SMAD3 inh: TGF-b pathway inhibition; HepG2 CAGA-GFP TGF-b/SMAD3 reporter, GFP fluorescence, 18 h; TGF-beta stimulated, 500 pg/mL final; Potency, µM (highest dose often 46.1 µM), inactives show at the top dose activity, negative = inhibition, hits mostly inhibitors; 1.2% of 410,000 active; further: on the % scale 0 is the no-effect control and ±100 the full control effect; nearly all actives have a fitted effect of over 65% in size
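HEPG2 CAGA-GFP reporter cells (1000/well, DMEM with 1% FBS) received compounds, then recombinant TGF-beta at 500 pg/mL final for 18 hours at 37 degrees C. Per-cell GFP summed per well was normalised to unstimulated and stimulated DMSO controls before curve fitting.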
HepG2 viability: counter-screen for TGF-b inhibitors: cytotoxicity in HepG2 cells; 0.76% of 410,000 active; Potency, µM (top dose mostly 46.1 µM), for inactives: at the top dose activity change, negative = cytotoxicity, hits mostly cytotoxic; AID 588856; HepG2 CAGA-GFP viability, ATP luminescence, 18 h
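HepG2 CAGA-GFP cells (1000/well, DMEM with 1% FBS) received compound, then TGF-beta at 500 pg/mL final, and were incubated 18 hours at 37 degrees C. Viability was read by CellTiter-Glo luminescence. Media-only wells were set as complete cell-killing and DMSO as no toxicity.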
S2 tox: reduces viability in counter-screen for ATXN expression inhibitors; S2 cells (HEK-293 line with an ATXN2-luciferase reporter) viability, CellTiter-Fluor protease fluorescence, 24 h; Potency, µM (top dose mostly 56.7 µM), usual class: cytotoxic; 0.49% of 400,000 active; AID 651635; further: nearly all actives have a fitted effect of over 40% in size
TDP1 cell noCPT: qHTS for Inhibitors of human tyrosyl-DNA phosphodiesterase 1 (TDP1): qHTS in cells in absence of CPT. DT40 Tdp1-/- hTDP1 cells, no CPT, ATP luminescence, 48 h. Potency, µM (highest dose often 46.2 µM), for inactives: at the top dose activity change, negative = growth inhibition, most hits filed as inhibitors. 15% of 420,000 active; further: on the % scale 0 is the no-effect control and ±100 the full control effect; nearly all actives have a fitted effect of over 55% in size
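Luminescent ATP content (CellTiter-Glo) served as the growth readout. Knockout chicken DT40 cells expressing human TDP1 were exposed to compounds without camptothecin for a minimum 48 hr at 37 °C.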
Active calls of the source: *; i = inactive; ? = inconclusive; nt = no result given; [ ] = remark or other dose. The call rests on the fitted dose curve; in most records, active means well fitted curve in the direction sought with a large enough effect; inconclusive means small, poorly fitted or top-dose-only effect, or another doubt; inactive means no such curve, though single readings can be large; an effect the other way counts as inactive or inconclusive. Potency means the concentration at half of the fitted maximal effect.

SMILES	ATXN2 expr inh	DT40 TDP1 CPT	TGFb SMAD3 inh	HepG2 viability	S2 tox	TDP1 cell noCPT
COc1ccccc1N=Nc1ccc(O)c2ncccc12	nt	2.9µM*	?	-10%	16µM*	2.9µM*
O=C(COc1ccccc1C(=O)Nc1ccccc1)Nc1ccc2ccccc2c1	nt	?	nt	nt	nt	20µM*
O=C(NCc1cccnc1)/C(=C/c1ccc(-c2cccc(C(F)(F)F)c2)o1)NC(=O)c1ccccc1	-10%	13µM*	?	-11%	i	18µM*
Cc1nc(N2CCN(C(=O)c3ccc(Cl)cc3)CC2)c(C#N)c2c1COC(C)(C)C2	?	29µM*	8%	-1%	?	?
Cc1ccc(C(NC(=O)NCCCN2CCOCC2)=C(Cl)Cl)cc1F	-12%	11µM*	?	-19%	i	13µM*
O=C(NCCC1CC1(Cl)Cl)c1ccc([N+](=O)[O-])cc1 (centres undefined)	14%	1%	?	-2%	i	2%
CCNS(=O)(=O)c1ccc(NC(=O)c2ccccc2SCCOC)cc1	-9%	4%	14%	8%	i	-3%
CC(C)c1ccc(NC(=O)C2CCN(S(=O)(=O)c3cccc4nsnc34)CC2)cc1	-11%	?	24%	-4%	i	?
O=C(/C=C/c1ccc(O)c(O)c1)c1ccc(S(=O)(=O)N2CCCCCC2)cc1	-21%	4.6µM*	-91%	-69%	i	5.2µM*
Cc1ccc(S(=O)(=O)NCC23C=CC(O2)C2C(=O)N(c4ccccc4)C(=O)C23)cc1 (centres undefined)	1%	?	-26%	1%	i	?
CC(C)C[C@H]1CN=C(N(C)C)N1CC1CCCC1	-18%	?	-8%	-13%	i	?
Cc1ccc(-n2nc(C)c(NC(=O)CCl)c2C)cc1C	?	8.2µM*	?	-68%	nt	8.2µM*
O=C(O)[C@@H]1CCCN(S(=O)(=O)c2cccc3cccnc23)C1	8%	33%	16%	-1%	i	-2%
COc1ccc(CNC(=O)Nc2nc(C(N)c3ccccc3)cs2)cc1 (centres undefined)	-20%	?	-1%	-17%	i	21µM*
COC(=O)c1ccc(CSc2nc3ccccc3c(=O)n2-c2ccccc2)o1	-19%	?	-6%	-6%	?	?
CC(=O)C(Cc1ccccc1)NC(=O)COc1ccc2c(c1)OCO2 (centres undefined)	3%	0%	35%	19%	i	-29%
COc1ccccc1C(=O)NCCC(=O)N1CCN(c2ccc(C(F)(F)F)cn2)CC1	?	23µM*	-16%	-14%	i	21µM*
O=S(=O)(c1ccccc1)N1CCC[C@@]2(CCN(c3ccncc3)C2)C1	nt	?	nt	nt	nt	18µM*
CCCC1=Nc2cc(C(=O)NCCCOC(C)C)ccc2Sc2ccccc21	-15%	4.6µM*	-29%	5%	i	4.1µM*
Cc1ccc(C(=O)NN(C)c2nc3ccccc3nc2C(F)(F)F)cc1	-20%	4.6µM*	1%	-14%	?	3.7µM*
O=C(NC1CCCC1)C1c2ccccc2OCC(=O)N1CCCN1CCOCC1 (centres undefined)	0%	-23%	nt	nt	i	-27%
COCCn1c(Cc2ccccc2)nnc1SCc1nc2ccccc2c(=O)[nH]1	?	?	26%	13%	i	16µM*
CCc1nc2ccc(C(=O)Nc3cc(-c4ccccc4)ccc3OC)cn2c1N(C=O)CCC(C)C	?	16µM*	?	-22%	i	15µM*
Cc1cc(OCCCn2c(CCNC(=O)C3CCCCC3)nc3ccccc32)ccc1Cl	nt	6.5µM*	?	-115%	nt	7.3µM*
COC(=O)[C@@H]1CCCN1Cc1ccc2c(c1)CN(Cc1cc(OC)c3c(c1)OCO3)CCO2	nt	23%[9.04 µM]	nt	nt	i	?
SMILES	ATXN2 expr inh	DT40 TDP1 CPT	TGFb SMAD3 inh	HepG2 viability	S2 tox	TDP1 cell noCPT
CCOC(=O)C1(C)CCN1C(=O)c1cccc(C(F)(F)F)c1 (centres undefined)	16%	-26%	-13%	-3%	i	-26%
CCN(CC)C(=O)C1CCN(Cc2ccc(Br)cc2)CC1	-6%	-14%	9%	12%	i	-6%
COc1cccc(NC(=O)CNc2cc(S(=O)(=O)N3CCOCC3)ccc2N2CCCC2)c1	2%	?	-25%	3%	?	?
CC(=O)O[C@@H]1CC2C3CCc4cc(OC(=O)c5ccccc5)ccc4C3CCC2(C)[C@H]1OC(C)=O (some centres undefined)	8%	nt	nt	nt	i	nt
COc1ccc2[nH]c(=O)c(CN(C(=O)NC3CCCCC3)C3CCCCC3)cc2c1	0%	21µM*	-5%	0%	i	21µM*
CN(C(=O)Cn1cnc2onc(-c3ccc(F)cc3)c2c1=O)c1ccccc1Cl	-2%	21µM*	?	-33%	i	?
COc1ccc(NC(=O)CN2C(=O)COc3ccc(S(=O)(=O)Nc4ccccc4)cc32)cc1OC	nt	-5%	?	-3%	nt	-27%
COc1ccc2ncccc2c1Cc1c(OC)ccc2ncccc12	?	15µM*	11%	-12%	i	13µM*
Cc1ccc(NC(=O)CCNS(=O)(=O)c2ccccc2)c(C(=O)c2ccccc2)c1	5%	21µM*	-12%	-1%	i	?
CCC1CCCCN1c1cc(C)nc2cc(-c3cccc(C)c3)nn12 (centres undefined)	-28%	?	?	-14%	i	13µM*
COc1cc(N2CCC(N3CCN(C)CC3)CC2)ccc1Nc1ncc(Cl)c(Nc2ccccc2S(=O)(=O)C(C)C)n1	19µM*	nt	nt	nt	nt	nt
CCOc1ccc(C2C(=O)N(C3CCCCC3)CC(=O)N2C2CCCC2)cc1OC (centres undefined)	nt	?	-3%	-17%	nt	?
CCOC(=O)c1cc(S(=O)(=O)Nc2cc(C)c(Cl)cc2OC)[nH]n1	-4%	-29%	?	-49%	i	-20%
COc1ccc(NC(C)=O)cc1NC(C)C(=O)Nc1cccc(S(=O)(=O)N2CCOCC2)c1 (centres undefined)	nt	0%	-4%	-12%	?	-18%
O=C(COC(=O)C1CCN(c2ccc(C(F)(F)F)cn2)CC1)NCc1ccccc1	nt	-28%	10%	-24%	i	-28%
